Holding throughout (conditions): mRNA level, 48 h; actives raise or lower the signal
Read-out in assay [1]: Bcl-2 (BID) gene, BID (gene 637)
The experiment in a line: LTEA_HepaRG_BID: Life Technologies and Expression Analysis (LTEA) Assay for Bcl-2 (BID) gene using HepaRG (AID 2283476). An outline of the steps:
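Gene expression by qRT-PCR in HepaRG cells after 48 h exposure, duplicate wells, eight half-log concentrations topping at 100 uM in 0.5% DMSO. Normalized to ACTB, GAPDH, POLR2A; bidirectional fitting relative to DMSO.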

Read-out in the next assay: Caspase-3 (Homo sapiens) (UniProt P42574)
Nature of the assay: LTEA_HepaRG_CASP3: Life Technologies and Expression Analysis (LTEA) Assay for cysteine-aspartic acid protease (CASP3) using HepaRG (AID 2283477). An outline of the steps: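 In HepaRG liver cells dosed for 48 h at up to 100 uM (eight-point, duplicate), CASP3 expression changes are scored by qRT-PCR. Activity is fitted in both directions with 0.5% DMSO as baseline.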

Read-out in assay [2]: Cytochrome P450 (CYP24A1), CYP24A1 (gene 1591)
The experiment in a line: LTEA_HepaRG_CYP24A1: Life Technologies and Expression Analysis (LTEA) Assay for Cytochrome P450 (CYP24A1) using HepaRG (AID 2283478). An outline of the steps:
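Human liver HepaRG cultures receive each chemical for 48 h across an eight-point half-log series topping at 100 uM in 0.5% DMSO. Induction or suppression of CYP24A1 mRNA is scored relative to vehicle after housekeeping-gene normalization.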

Read-out in assay [3]: Cytochrome P450 (CYP1A2), CYP1A2 (gene 1544)
The experiment in a line: LTEA_HepaRG_CYP1A2: Life Technologies and Expression Analysis (LTEA) Assay for Cytochrome P450 (CYP1A2) using HepaRG (AID 2283479). An outline of the steps:
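Assesses CYP1A2 mRNA in human HepaRG liver cells after 48 h chemical exposure at up to 100 uM. Values come from qRT-PCR with bidirectional curve fitting relative to DMSO.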

Read-out in assay [4]: cysteine-aspartic acid protease (CASP8), CASP8 (gene 841)
The experiment in a line: LTEA_HepaRG_CASP8: Life Technologies and Expression Analysis (LTEA) Assay for cysteine-aspartic acid protease (CASP8) using HepaRG (AID 2283480). The essentials: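 Differentiated HepaRG cells in serum-free induction medium, 48 h exposure, eight-point half-log series from 100 uM in 0.5% DMSO, duplicates. CASP8 mRNA by qRT-PCR, normalized to ACTB, GAPDH, POLR2A; bidirectional fit versus DMSO.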

Read-out in assay [5]: Cytochrome P450 (CYP2B6), CYP2B6 (gene 1555)
The experiment in a line: LTEA_HepaRG_CYP2B6: Life Technologies and Expression Analysis (LTEA) Assay for Cytochrome P450 (CYP2B6) using HepaRG (AID 2283481). The essentials: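 Using 48 h treatment of HepaRG cells in serum-free induction medium, concentrations spanned half-log steps from 100 uM in 0.5% DMSO vehicle. CYP2B6 mRNA induction or loss is scored by qRT-PCR against DMSO.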

Read-out in assay [6]: Cytochrome P450 2C19 (Homo sapiens) (UniProt P33261)
The experiment in a line: LTEA_HepaRG_CYP2C19: Life Technologies and Expression Analysis (LTEA) Assay for CYP2C19 using HepaRG (AID 2283482). The essentials:
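Human HepaRG liver cells received test chemicals for 48 h (highest 100 uM, half-log dilutions in 0.5% DMSO). CYP2C19 mRNA induction or loss is read by multiplexed qRT-PCR and fitted in both directions versus vehicle.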

Read-out in a further assay: CYP2C8 (gene 1558)
The experiment in a line: LTEA_HepaRG_CYP2C8: Life Technologies and Expression Analysis (LTEA) Assay for CYP2C8 using HepaRG (AID 2283483). The essentials: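 Differentiated HepaRG cells in serum-free induction medium exposed 48 h in duplicate to 8 half-log concentrations from 100 uM in 0.5% DMSO. CYP2C8 mRNA by qRT-PCR normalized to ACTB, GAPDH, POLR2A; bidirectional fit versus DMSO.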

Read-out in another assay: CYP2C9 (gene 1559)
The experiment in a line: LTEA_HepaRG_CYP2C9: Life Technologies and Expression Analysis (LTEA) Assay for CYP2C9 using HepaRG (AID 2283484). An outline of the steps:
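Differentiated human HepaRG cells in serum-free induction medium were exposed 48 h to chemicals in 8-point half-log series from 100 uM (0.5% DMSO), in duplicate. CYP2C9 mRNA was measured by qRT-PCR, normalized to ACTB/GAPDH/POLR2A, with bidirectional fitting versus DMSO.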

Read-out in another assay: CYP2E1 (gene 1571)
Nature of the assay: LTEA_HepaRG_CYP2E1: Life Technologies and Expression Analysis (LTEA) Assay for CYP2E1 using HepaRG (AID 2283485). An outline of the steps:
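HepaRG cells, plated 48 h, then exposed 48 h in serum-free induction medium to eight half-log concentrations from 100 uM in 0.5% DMSO, duplicate. CYP2E1 mRNA by qRT-PCR, normalized to ACTB/GAPDH/POLR2A; bidirectional fit versus DMSO.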

Read-out in another assay: CYP4A11 (gene 1579)
Nature of the assay: LTEA_HepaRG_CYP4A11: Life Technologies and Expression Analysis (LTEA) Assay for CYP4A11 using HepaRG (AID 2283486). The essentials:
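Readout is CYP4A11 mRNA induction or suppression (qRT-PCR, ACTB/GAPDH/POLR2A normalization) in human HepaRG cells after 48 h chemical treatment, concentrations to 100 uM in 0.5% DMSO, fitted bidirectionally against vehicle.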

Read-out in assay [7]: Cytochrome P450 3A4 (Homo sapiens) (UniProt P08684)
Nature of the assay: LTEA_HepaRG_CYP3A4: Life Technologies and Expression Analysis (LTEA) Assay for CYP3A4 using HepaRG (AID 2283487). The essentials:
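In a human hepatic line (HepaRG), duplicate wells were treated 48 h with up to 100 uM chemical in half-log dilutions. Endpoint: CYP3A4 mRNA induction or loss relative to 0.5% DMSO vehicle, by qRT-PCR.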

Read-out in assay [8]: Pro-epidermal growth factor (Homo sapiens) (UniProt P01133)
The experiment in a line: LTEA_HepaRG_EGF: Life Technologies and Expression Analysis (LTEA) Assay for Epidermal growth factor (EGF) using HepaRG (AID 2283489). The essentials:
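EGF expression changes in human HepaRG cells are scored by bidirectional fitting relative to 0.5% DMSO controls. Chemicals are tested at eight half-log concentrations up to 100 uM for 48 h in serum-free induction medium.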

Read-out in assay [9]: Early growth response protein 1 (EGR1) transcription factor, EGR1 (gene 1958)
The experiment in a line: LTEA_HepaRG_EGR1: Life Technologies and Expression Analysis (LTEA) Assay for Early growth response protein 1 (EGR1) transcription factor using HepaRG (AID 2283490). The essentials:
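Differentiated HepaRG cells in serum-free induction medium exposed 48 hours, duplicate, to 8 half-log concentrations up to 100 uM in 0.5% DMSO. EGR1 mRNA measured by TaqMan qRT-PCR, normalized to ACTB, GAPDH, POLR2A; bidirectional fit versus DMSO.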

Read-out in assay [10]: Ezrin (EZR), EZR (gene 7430)
Nature of the assay: LTEA_HepaRG_EZR: Life Technologies and Expression Analysis (LTEA) Assay for Ezrin (EZR) using HepaRG (AID 2283491). An outline of the steps: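 Gain or loss of EZR mRNA is scored relative to 0.5% DMSO in human HepaRG cultures treated 48 h with test chemicals in duplicate, eight half-log concentrations from 100 uM.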

Read-out in another assay: CYP3A5 (gene 1577)
Nature of the assay: LTEA_HepaRG_CYP3A5: Life Technologies and Expression Analysis (LTEA) Assay for CYP3A5 using HepaRG (AID 2283493). An outline of the steps: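 HepaRG cells, plated 48 h then in serum-free induction medium, dosed in duplicate for 48 h with eight half-log concentrations up to 100 uM in 0.5% DMSO. Gene mRNA by Fluidigm TaqMan qRT-PCR, normalized to ACTB, GAPDH, POLR2A.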

Read-out in assay [11]: Fatty Acid-Binding Protein 1 (FABP1), FABP1 (gene 2168)
The experiment in a line: LTEA_HepaRG_FABP1: Life Technologies and Expression Analysis (LTEA) Assay for Fatty Acid-Binding Protein 1 (FABP1) using HepaRG (AID 2283494). An outline of the steps:
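Differentiated human HepaRG cells exposed 48 h in serum-free induction medium to eight half-log concentrations up to 100 uM (0.5% DMSO), duplicate. FABP1 mRNA by qRT-PCR, normalised to ACTB, GAPDH, POLR2A; bidirectional fitting against DMSO.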

Read-out in assay [12]: Cytochrome P450 4A22 (Homo sapiens) (UniProt Q5TCH4)
The experiment in a line: LTEA_HepaRG_CYP4A22: Life Technologies and Expression Analysis (LTEA) Assay for Cytochrome P450 4A22 (CYP4A22) using HepaRG (AID 2283495). The essentials: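 Cryopreserved HepaRG cells, plated and cultured 48 h, then switched to serum-free induction medium and treated 48 h (duplicates, up to 100 uM, half-log steps, 0.5% DMSO). Expression change of CYP4A22 was fitted bidirectionally against vehicle.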

Read-out in assay [13]: Cytochrome P450 3A7 (Homo sapiens) (UniProt P24462)
Nature of the assay: LTEA_HepaRG_CYP3A7: Life Technologies and Expression Analysis (LTEA) Assay for CYP3A7 using HepaRG (AID 2283492). The essentials:
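Cells were thawed, plated, cultured 48 h, then treated for a further 48 h with chemicals (eight-point half-log series from 100 uM, 0.5% DMSO). RNA was isolated and CYP3A7 expression quantified by qRT-PCR normalised to ACTB, GAPDH and POLR2A.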

Structures are written as SMILES. Activity calls are given as the source filed them. How the source made its calls: active means hit-call score of the fitted dose curve at least 0.9, where 1 is the maximum; inactive means score below 0.9.

Sequence of Cytochrome P450 2C19 (Homo sapiens) (P33261 whole entry, looked up): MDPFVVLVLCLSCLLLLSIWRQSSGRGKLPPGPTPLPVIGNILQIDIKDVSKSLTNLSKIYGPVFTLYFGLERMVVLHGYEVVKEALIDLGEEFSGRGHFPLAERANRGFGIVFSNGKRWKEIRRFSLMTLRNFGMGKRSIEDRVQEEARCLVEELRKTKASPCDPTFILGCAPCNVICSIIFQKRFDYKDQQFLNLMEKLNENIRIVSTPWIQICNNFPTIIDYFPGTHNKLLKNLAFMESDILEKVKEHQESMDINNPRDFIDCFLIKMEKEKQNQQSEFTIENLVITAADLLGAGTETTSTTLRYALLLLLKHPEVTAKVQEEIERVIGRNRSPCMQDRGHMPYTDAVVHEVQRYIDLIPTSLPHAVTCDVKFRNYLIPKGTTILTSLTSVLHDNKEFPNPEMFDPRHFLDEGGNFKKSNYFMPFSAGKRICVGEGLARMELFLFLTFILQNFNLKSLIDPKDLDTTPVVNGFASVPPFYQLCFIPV
Sequence of Cytochrome P450 3A4 (Homo sapiens) (P08684 whole entry, looked up): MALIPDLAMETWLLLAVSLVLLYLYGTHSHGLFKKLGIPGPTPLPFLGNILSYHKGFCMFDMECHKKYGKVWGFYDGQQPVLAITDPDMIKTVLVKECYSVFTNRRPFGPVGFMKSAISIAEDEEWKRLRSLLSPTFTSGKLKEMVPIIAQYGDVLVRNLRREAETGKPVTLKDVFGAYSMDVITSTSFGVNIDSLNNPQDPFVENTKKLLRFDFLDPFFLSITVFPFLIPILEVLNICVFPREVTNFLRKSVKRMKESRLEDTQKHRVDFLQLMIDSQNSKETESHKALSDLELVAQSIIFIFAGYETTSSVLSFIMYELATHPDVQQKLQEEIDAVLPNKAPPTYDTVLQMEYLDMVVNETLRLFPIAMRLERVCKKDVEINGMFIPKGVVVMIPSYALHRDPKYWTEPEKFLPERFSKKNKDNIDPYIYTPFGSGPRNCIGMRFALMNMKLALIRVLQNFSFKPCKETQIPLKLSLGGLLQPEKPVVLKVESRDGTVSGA
Sequence of Caspase-3 (Homo sapiens) (P42574 whole entry, looked up): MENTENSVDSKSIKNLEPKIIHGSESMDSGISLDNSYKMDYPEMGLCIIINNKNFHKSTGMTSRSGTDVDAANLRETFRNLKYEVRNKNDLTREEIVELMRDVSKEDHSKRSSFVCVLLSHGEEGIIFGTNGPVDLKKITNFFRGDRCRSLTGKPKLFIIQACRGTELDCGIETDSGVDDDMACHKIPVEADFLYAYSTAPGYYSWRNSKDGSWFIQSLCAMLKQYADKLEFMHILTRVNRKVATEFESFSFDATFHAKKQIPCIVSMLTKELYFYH
Sequence of Cytochrome P450 3A7 (Homo sapiens) (P24462 whole entry, looked up): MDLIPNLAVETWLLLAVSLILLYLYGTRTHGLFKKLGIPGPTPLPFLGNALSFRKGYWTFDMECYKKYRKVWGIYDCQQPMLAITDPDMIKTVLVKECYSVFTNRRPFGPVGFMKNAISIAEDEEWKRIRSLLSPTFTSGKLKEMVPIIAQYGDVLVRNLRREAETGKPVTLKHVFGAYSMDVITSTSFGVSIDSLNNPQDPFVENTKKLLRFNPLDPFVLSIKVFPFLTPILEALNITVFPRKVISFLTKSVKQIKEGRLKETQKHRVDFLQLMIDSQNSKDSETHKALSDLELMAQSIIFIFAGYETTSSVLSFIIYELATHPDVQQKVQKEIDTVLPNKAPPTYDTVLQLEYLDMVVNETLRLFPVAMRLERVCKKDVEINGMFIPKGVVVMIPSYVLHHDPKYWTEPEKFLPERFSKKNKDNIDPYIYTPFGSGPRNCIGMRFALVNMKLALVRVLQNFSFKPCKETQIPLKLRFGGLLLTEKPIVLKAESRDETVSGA

Consider `CCOC(=O)C(C)OC(=O)c1cc(Oc2ccc(C(F)(F)F)cc2Cl)ccc1[N+](=O)[O-]` (centres undefined), for which the result (in assay [1]; with Caspase-3 (Homo sapiens); in assay [2]; in assay [3]; in assay [4]; in the assay with CYP2C9 (gene 1559)) was inactive. The result in [8] and in assay [10] was inactive. Further, the AC50 (usually the midpoint of the concentration-response curve, whichever way the signal moves) in [5] was 11.5 µM (active); in assay [6], 12.9 µM (active); with CYP2C8 (gene 1558), 12.8 µM (active); in the assay with CYP2E1 (gene 1571) it was 36.6 µM (active); in the assay with CYP4A11 (gene 1579) it was 0.598 µM (active); in [7], 4.78 µM (active). In addition, the AC50 is 18.7 µM (active) in [9], 27.5 µM (active) with CYP3A5 (gene 1577), 14.5 µM (active) in assay [11] and 0.414 µM (active) in assay [12].
Consider `N#CN=C1SCCN1Cc1ccc(Cl)nc1`, for which the compound was called inactive (in assay [1]; in the assay with Caspase-3 (Homo sapiens); in assay [2]; in assay [3]; in assay [4]; in the assay with CYP2C8 (gene 1558)). Besides, the result (with CYP2C9 (gene 1559); in the assay with CYP2E1 (gene 1571); in the assay with CYP4A11 (gene 1579); in assay [8]; in assay [9]; in assay [10]) was inactive. For the same compound, the compound was classed as inactive (with CYP3A5 (gene 1577); in assay [11]; in assay [12]). Also, the AC50 in assay [5] was 28.6 µM (active); in assay [6], 34.1 µM (active); in assay [7] it was 30.6 µM (active).
Regarding `COP(=S)(OC)SCn1nnc2ccccc2c1=O`, the call (in assay [1]; with Caspase-3 (Homo sapiens); in assay [2]; in [4]; with CYP2C8 (gene 1558); with CYP2C9 (gene 1559)) was inactive. Further, the compound was classed as inactive (in the assay with CYP2E1 (gene 1571); with CYP4A11 (gene 1579); in assay [8]; in assay [10]; in assay [13]; in the assay with CYP3A5 (gene 1577)). For the same compound, the compound was classed as inactive in assay [11] and in [12]. The AC50 was 33.6 µM (active) in assay [3], 6.27 µM (active) in assay [5], 40.9 µM (active) in assay [6] and 25 µM (active) in assay [7].

(Values after PubChem BioAssay (EPA / NIEHS).)
